# Laboratory results from PubChem BioAssay AID1159580 (chemical genetic matrix, 2015).
# “And” between values parts separate entries of the source, which are not always exact repeats. Equal values may be shown once. The whole screen tested about 5,500 compounds, of which about 2,000 (36%) were called active. Not shown: some 18% with an inconclusive outcome. This is one part of the list. A number with no mark means an inactive call. No stated cut-off is given here; in the data, active means normalized growth mostly below about 0.91 (no sharp cut-off); inconclusive means no clear call, values can overlap the other calls; inactive means mostly above about 0.92.
# Assay: chemical genetic growth profiling, strain panel (AID 1159580);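 further: tested at 20 µM; growth read once vehicle control cultures reached saturation at 30 °C; 1 = growth at the plate median or of vehicle wells; lower values mean less growth of the strain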
# Details: S. cerevisiae deletion strains, growth OD
structure (smiles),measurement,setting,value
CCCCCCCCCc1ccc(O)cc1,normalized growth,"locus YAL013W, strain DEP1, active compounds read low",0.118 (active)
same,normalized growth,"locus YAL021C, strain ccr4, active compounds read low",0.0845 (active)
same,normalized growth,"locus YAL026C, strain drs2, active compounds read low",0.0626 (active)
same,normalized growth,"locus YAL030W, strain snc1, active compounds read low",0.0571 (active)
same,normalized growth,"locus YBL061C, strain skt5, active compounds read low",0.0594 (active)
same,normalized growth,"locus YBR009C, strain hhf1, active compounds read low",0.0563 (active)
same,normalized growth,"locus YBR021W, strain FUR4, active compounds read low",0.215 (active)
same,normalized growth,"locus YBR023C, strain chs3, active compounds read low",0.0626 (active)
same,normalized growth,"locus YBR171W, strain sec66, active compounds read low",0.0781 (active)
same,normalized growth,"locus YBR229C, strain ROT2, active compounds read low",0.144 (active)
same,normalized growth,"locus YBR231C, strain swc5, active compounds read low",0.0635 (active)
same,normalized growth,"locus YBR279W, strain paf1, active compounds read low",0.066 (active)
same,normalized growth,"locus YCL011C, strain gbp2, active compounds read low",0.0546 (active)
same,normalized growth,"locus YCL016C, strain dcc1, active compounds read low",0.0648 (active)
same,normalized growth,"locus YCL029C, strain bik1, active compounds read low",0.617 (active)
same,normalized growth,"locus YCL061C, strain MRC1, active compounds read low",0.0666 (active)
same,normalized growth,"locus YCL069W, strain vba3, active compounds read low",0.0655 (active)
same,normalized growth,"locus YCR088W, strain abp1, active compounds read low",0.0637 (active)
same,normalized growth,"locus YDL005C, strain med2, active compounds read low",0.0719 (active)
same,normalized growth,"locus YDL035C, strain GPR1, active compounds read low",0.0859 (active)
same,normalized growth,"locus YDL040C, strain nat1, active compounds read low",0.0822 (active)
same,normalized growth,"locus YDL074C, strain BRE1, active compounds read low",0.0981 (active)
same,normalized growth,"locus YDL101C, strain DUN1, active compounds read low",0.1 (active)
same,normalized growth,"locus YDL134C, strain PPH21, active compounds read low",0.0971 (active)
same,normalized growth,"locus YDL185W, strain tfp1, active compounds read low",0.929
same,normalized growth,"locus YDL192W, strain arf1, active compounds read low",0.411 (active)
same,normalized growth,"locus YDR001C, strain nth1, active compounds read low",0.0685 (active)
same,normalized growth,"locus YDR069C, strain doa4, active compounds read low",0.115 (active)
same,normalized growth,"locus YDR101C, strain arx1, active compounds read low",0.721 (active)
same,normalized growth,"locus YDR137W, strain rgp1, active compounds read low",0.101 (active)
same,normalized growth,"locus YDR150W, strain NUM1, active compounds read low",0.529 (active)
same,normalized growth,"locus YDR159W, strain sac3, active compounds read low",0.0748 (active)
same,normalized growth,"locus YDR162C, strain NBP2, active compounds read low",0.102 (active)
same,normalized growth,"locus YDR195W, strain ref2",0.0909 (active)
same,normalized growth,"locus YDR297W, strain sur2, active compounds read low",0.0579 (active)
same,normalized growth,"locus YDR318W, strain mcm21, active compounds read low",0.58 (active)
same,normalized growth,"locus YDR334W, strain swr1, active compounds read low",0.0683 (active)
same,normalized growth,"locus YDR335W, strain msn5, active compounds read low",0.06 (active)
same,normalized growth,"locus YDR388W, active compounds read low",0.678 (active)
same,normalized growth,"locus YDR392W, strain spt3, active compounds read low",0.0671 (active)
same,normalized growth,"locus YDR502C, strain sam2, active compounds read low",0.8 (active)
same,normalized growth,"locus YEL003W, strain gim4, active compounds read low",0.0581 (active)
same,normalized growth,"locus YEL037C, strain rad23, active compounds read low",0.0885 (active)
same,normalized growth,"locus YEL061C, strain CIN8 (second series), active compounds read low",0.059 (active)
same,normalized growth,"locus YEL061C, strain CIN8, active compounds read low",0.131 (active)
same,normalized growth,"locus YER015W, strain faa2, active compounds read low",0.0639 (active)
same,normalized growth,"locus YER016W, strain bim1, active compounds read low",0.0583 (active)
same,normalized growth,"locus YER110C, active compounds read low",0.603 (active)
same,normalized growth,"locus YER111C, strain swi4, active compounds read low",0.0713 (active)
same,normalized growth,"locus YER155C, strain BEM2 (second series), active compounds read low",0.504 (active)
same,normalized growth,"locus YER155C, strain BEM2, active compounds read low",0.101 (active)
same,normalized growth,"locus YER167W, strain BCK2, active compounds read low",0.117 (active)
same,normalized growth,"locus YFR010W, strain ubp6, active compounds read low",0.0798 (active)
same,normalized growth,"locus YGL078C, strain dbp3, active compounds read low",0.885 (active)
same,normalized growth,"locus YGL086W, strain mad1, active compounds read low",0.697 (active)
same,normalized growth,"locus YGL167C, strain pmr1, active compounds read low",0.0729 (active)
same,normalized growth,"locus YGL173C, strain kem1, active compounds read low",0.0956 (active)
same,normalized growth,"locus YGL227W, strain vid30, active compounds read low",0.0725 (active)
same,normalized growth,"locus YGL240W, strain doc1, active compounds read low",0.157 (active)
same,normalized growth,"locus YGL248W, strain PDE1, active compounds read low",0.181 (active)
same,normalized growth,"locus YGL253W, strain hxk2, active compounds read low",0.0662 (active)
same,normalized growth,"locus YGR078C, strain PAC10, active compounds read low",0.174 (active)
same,normalized growth,"locus YGR135W, strain pre9, active compounds read low",0.842 (active)
same,normalized growth,"locus YGR229C, strain SMI1, active compounds read low",0.0784 (active)
same,normalized growth,"locus YGR252W, strain gcn5, active compounds read low",0.518 (active)
same,normalized growth,"locus YHR013C, strain ard1, active compounds read low",0.102 (active)
same,normalized growth,"locus YHR027C, strain rpn1, active compounds read low",0.0645 (active)
same,normalized growth,"locus YHR030C, strain SLT2, active compounds read low",0.0665 (active) and 0.09 (active)
same,normalized growth,"locus YHR079C, strain IRE1 (second series), active compounds read low",0.488 (active)
same,normalized growth,"locus YHR079C, strain IRE1, active compounds read low",0.107 (active)
same,normalized growth,"locus YHR094C, strain hxt1, active compounds read low",0.87 (active)
same,normalized growth,"locus YHR129C, strain ARP1, active compounds read low",0.173 (active)
same,normalized growth,"locus YHR142W, strain chs7, active compounds read low",0.064 (active)
same,normalized growth,"locus YHR200W, strain rpn10, active compounds read low",0.577 (active)
same,normalized growth,"locus YIL066C, strain RNR3, active compounds read low",0.116 (active)
same,normalized growth,"locus YIL073C, strain SPO22, active compounds read low",0.182 (active)
same,normalized growth,"locus YIL125W, strain kgd1, active compounds read low",0.405 (active)
same,normalized growth,"locus YIR030C, strain dcg1, active compounds read low",0.762 (active)
same,normalized growth,"locus YJL092W, strain hpr5, active compounds read low",0.0838 (active)
same,normalized growth,"locus YJL095W, strain BCK1 (second series), active compounds read low",0.0552 (active)
same,normalized growth,"locus YJL095W, strain BCK1, active compounds read low",0.0671 (active) and 0.102 (active)
same,normalized growth,"locus YJL115W, strain asf1, active compounds read low",0.113 (active)
same,normalized growth,"locus YJL129C, strain trk1, active compounds read low",0.0774 (active)
same,normalized growth,"locus YJL134W, strain LCB3, active compounds read low",0.308 (active)
same,normalized growth,"locus YJL154C, strain vps35, active compounds read low",0.0618 (active)
same,normalized growth,"locus YJL164C, strain tpk1, active compounds read low",0.0542 (active)
same,normalized growth,"locus YJL166W, strain qcr8, active compounds read low",0.057 (active)
same,normalized growth,"locus YJL168C, strain set2, active compounds read low",0.992
same,normalized growth,"locus YJL187C, strain SWE1 (second series), active compounds read low",0.193 (active)
same,normalized growth,"locus YJL187C, strain SWE1, active compounds read low",0.06 (active)
same,normalized growth,"locus YJR043C, strain POL32, active compounds read low",0.107 (active)
same,normalized growth,"locus YJR066W, strain TOR1, active compounds read low",-0.000468 (active)
